Data taken from PubChem BioAssay.
Where “and” joins values, the source holds several entries; their conditions need not be identical. Equal entries are not always repeated. Results filed as inconclusive are left out. Calls of active or inactive are those of the source. Cut-off read from the data, not from the text of the source, unless noted: active = inhibition above about 80%; inactive = the rest.

What was measured:
[1] = viability loss in pontine glioma line – cell-based, SU-DIPG-XXV, MIPE5.0, CellTiter-Glo, qHTS, dose response (AID 1347065; cut-off not given, nearly all actives have AC50 up to about 26 µM;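 note: cells exposed to compound for 48 hours before ATP readout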); settings: CellTiter-Glo ATP luminescence
[2] = JHH-DIPG-1 glioma cell viability, MIPE5.0 library, CellTiter-Glo luminescence, qHTS (AID 1347067; cut-off not given, nearly all actives have AC50 up to about 26 µM;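 note: cells exposed to compound for 48 hours before readout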); settings: JHH-DIPG-1 glioma viability, CellTiter-Glo ATP luminescence
[3] = SU-DIPG-XXV glioma cell viability, MIPE5.0 library, qHTS (AID 1347068; cut-off not given, nearly all actives have IC50 up to about 30 µM;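 for IC50: cells exposed to compound for 48 hours before viability readout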)
[4] = sensitizers of A549 cells to miR-34 induction, primary screen, imaging, A549 dox-inducible miR-34, nuclei and caspase counts (AID 1347080;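 active = compounds whose cell count with miR-34 switched on is under 0.7 times the count with it off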); settings: A549 miR-34 inducible, Hoechst nuclei count, 48 h
[5] = molecular target: NAD(+) hydrolase SARM1 (Homo sapiens) (UniProt Q6SZW1); assay: SARM1 TIR NADase inhibitors, cell lysate, NAD-Glo luminescence (AID 1508614;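 active = compound whose remaining NAD level is above about 45 nM, limit read from the data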;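 note: higher remaining NAD means stronger inhibition of SARM1 NADase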); settings: SAM-TIR HEK293T lysate NADase, at 1 µM, stronger effect = higher value
[6] = molecular target: Mitogen-activated protein kinase 7 (Homo sapiens) (UniProt Q13164); assay: ERK5 transactivation activators in reporter cells, primary screen, cell-based, HTS (AID 1508626;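 active = luciferase signal above three times the same-plate solvent-only control wells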;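 note: luciferase driven by Gal4-ERK5 fusion binding five Gal4 sites before minimal TATA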); settings: HeLa Gal4-ERK5 transactivation, 18 h, at 5 µM, stronger effect = higher value
[7] = LFS_MB_P medulloblastoma growth inhibition, cell-based, chromothripsis tumors, cisplatin or BGB combos (AID 1671449); settings: LFS_MB_P medulloblastoma cells;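 note: cells exposed for 96 hours; 0% = vehicle DMSO and 100% = killing by high DMSO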
[8] = HDN33 neuroblastoma growth inhibition, cell-based, chromothripsis tumors, cisplatin or BGB combos (AID 1671450); settings: HDN33 neuroblastoma cells, stronger effect = higher value;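 note: cells exposed to compound for four days; 0% = vehicle DMSO and 100% = cell killing by high DMSO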
[9] = ICB984 medulloblastoma cell growth inhibition, synergistic combos for chromothripsis tumors, cisplatin or BGB combos (AID 1671451; call rule not given here;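 note: cells exposed for 96 hours before readout; 0% = vehicle DMSO and 100% = killing by high DMSO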); settings: ICB984 medulloblastoma cells, drug combinations, stronger effect = higher value
[10] = LFS_MB_1R medulloblastoma cell growth inhibition, synergistic combos for chromothripsis tumors, cisplatin or BGB combos (AID 1671452); settings: LFS_MB_1R medulloblastoma cells, stronger effect = higher value;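 note: cells exposed for 96 hours before readout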
[11] = HTB85 osteosarcoma cell growth inhibition, synergistic combos for chromothripsis tumors, BGB or cisplatin IC20 combos (AID 1671453); settings: HTB85 osteosarcoma cells, drug combinations, stronger effect = higher value;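 note: cells exposed for 96 hours before readout; 0% = vehicle DMSO and 100% = high DMSO killing control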
[12] = CRL2098 osteosarcoma cell growth inhibition, synergistic combos for chromothripsis tumors, BGB or cisplatin IC20 combos (AID 1671454); settings: CRL2098 osteosarcoma cells, drug combinations, stronger effect = higher value;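 note: cells exposed for 96 h before readout; 0% = vehicle DMSO and 100% = killing by high DMSO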
[13] = HD-MB03 medulloblastoma cell growth inhibition, synergistic combos for chromothripsis tumors, BGB or cisplatin IC20 combos (AID 1671455; in the data active = inhibition above about 83%;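 note: 0% = vehicle DMSO and 100% = high DMSO as cytotoxic control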); settings: HD-MB03 medulloblastoma cells, stronger effect = higher value
[14] = SU-DIPG-VI glioma cell viability, MIPE4.0 library, CellTiter-Glo luminescence, qHTS (AID 1347066; cut-off not given, nearly all actives have AC50 up to about 30 µM;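 note: cells exposed to compound for 48 hours before readout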); settings: CellTiter-Glo ATP luminescence
[15] = survival rescue of mitochondrial mutant cells in low glucose, primary screen, MELAS cybrids, Rieske KO mouse fibroblasts, CellTiter-Glo (AID 1508586;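 active = mean z-score across replicates of 1.96 or higher in either the MELAS or the Rieske mutant cell line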;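 note: z relative to plate mean and SD of compound and empty wells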)
[16] = stronger effect = lower value, cell number ratio, induced over uninduced
[17] = measured here: relative caspase fold change +Dox/-Dox
[18] = measured here: total cells with miR-34 induction, stronger effect = lower value
[19] = measured here: total cells without miR-34 induction
[20] = at 0.5 µM, stronger effect = higher value
[21] = measured here: combination with BGB IC20, at 0.005 µM
[22] = measured here: combination with BGB IC40, at 0.005 µM
[23] = measured here: combination with BGB IC40, at 0.05 µM
[24] = measured here: combination with cisplatin, at 0.5 µM, stronger effect = higher value
[25] = measured here: combination with cisplatin, at 5 µM, stronger effect = higher value
[26] = measured here: with BGB IC20 combination, at 0.5 µM
[27] = measured here: with cisplatin IC20 combination, at 0.5 µM
[28] = measured here: 5 uM single agent, at 5 µM
[29] = measured here: combination with cisplatin, at 0.5 µM
[30] = measured here: combination with cisplatin, at 5 µM
[31] = measured here: with BGB IC20, at 0.5 µM
[32] = measured here: with BGB IC20, at 5 µM
[33] = measured here: with cisplatin IC20, at 0.5 µM
[34] = measured here: with cisplatin IC20, at 5 µM
[35] = measured here: combination with BGB at IC20, at 0.5 µM
[36] = measured here: combination with cisplatin at IC20, at 0.5 µM
[37] = measured here: combo with BGB at IC20, at 0.5 µM
[38] = measured here: combo with cisplatin at IC20, at 0.5 µM

Sequence of NAD(+) hydrolase SARM1 (Homo sapiens) (Q6SZW1 whole entry, looked up, the tested form may be a part): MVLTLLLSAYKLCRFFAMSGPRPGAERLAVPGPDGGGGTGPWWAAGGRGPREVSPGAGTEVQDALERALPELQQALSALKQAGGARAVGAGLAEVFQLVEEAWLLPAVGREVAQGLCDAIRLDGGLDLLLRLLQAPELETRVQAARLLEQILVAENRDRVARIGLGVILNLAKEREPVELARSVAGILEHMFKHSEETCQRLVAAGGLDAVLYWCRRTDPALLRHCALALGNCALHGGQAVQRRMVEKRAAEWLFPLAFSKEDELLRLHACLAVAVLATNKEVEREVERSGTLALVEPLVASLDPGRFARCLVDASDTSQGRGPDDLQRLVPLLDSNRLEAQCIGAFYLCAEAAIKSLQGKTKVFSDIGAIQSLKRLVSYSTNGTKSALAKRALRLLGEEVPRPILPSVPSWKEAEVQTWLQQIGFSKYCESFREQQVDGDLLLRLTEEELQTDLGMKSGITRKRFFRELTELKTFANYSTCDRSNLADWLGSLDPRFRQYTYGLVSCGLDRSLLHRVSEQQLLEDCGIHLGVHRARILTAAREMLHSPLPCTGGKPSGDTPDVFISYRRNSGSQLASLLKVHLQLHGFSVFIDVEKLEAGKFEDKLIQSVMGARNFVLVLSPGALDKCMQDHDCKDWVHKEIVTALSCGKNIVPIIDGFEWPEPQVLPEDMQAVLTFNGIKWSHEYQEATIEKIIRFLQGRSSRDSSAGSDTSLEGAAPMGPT
Sequence of Mitogen-activated protein kinase 7 (Homo sapiens) (Q13164 whole entry, looked up, the tested form may be a part): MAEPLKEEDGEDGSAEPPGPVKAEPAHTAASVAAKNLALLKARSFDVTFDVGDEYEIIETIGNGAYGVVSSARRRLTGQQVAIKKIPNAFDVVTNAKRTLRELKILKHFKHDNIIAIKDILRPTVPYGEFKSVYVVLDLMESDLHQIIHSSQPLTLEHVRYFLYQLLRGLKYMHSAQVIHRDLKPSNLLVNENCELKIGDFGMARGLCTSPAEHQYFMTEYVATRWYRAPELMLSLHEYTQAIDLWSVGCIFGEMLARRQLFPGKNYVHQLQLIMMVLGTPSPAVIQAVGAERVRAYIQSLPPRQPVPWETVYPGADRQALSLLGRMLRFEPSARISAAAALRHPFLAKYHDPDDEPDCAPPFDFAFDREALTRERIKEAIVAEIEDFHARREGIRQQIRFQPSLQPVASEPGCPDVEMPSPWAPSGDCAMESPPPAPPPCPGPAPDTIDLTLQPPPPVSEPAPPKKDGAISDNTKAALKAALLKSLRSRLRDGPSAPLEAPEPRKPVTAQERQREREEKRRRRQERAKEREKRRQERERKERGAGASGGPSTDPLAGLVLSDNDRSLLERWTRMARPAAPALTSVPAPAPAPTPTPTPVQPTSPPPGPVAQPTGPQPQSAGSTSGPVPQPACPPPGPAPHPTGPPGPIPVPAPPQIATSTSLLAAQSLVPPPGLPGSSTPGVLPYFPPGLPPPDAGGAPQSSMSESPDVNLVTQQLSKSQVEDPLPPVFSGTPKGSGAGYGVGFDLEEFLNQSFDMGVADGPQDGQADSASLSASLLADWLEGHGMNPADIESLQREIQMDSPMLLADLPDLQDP

Question: For Nc1nc(=S)c2[nH]cnc2[nH]1, which AC50 [1] is on record?
Answer: Its AC50 is 1480 nM (active).

Question: And the AC50 [2]?
Answer: The AC50 was 1050 nM (active).

Question: And the IC50 [3]?
Answer: Its IC50 is 4170 nM (active).

Question: And the fold change [4, 16]?
Answer: Its fold change is 1.16 (inactive).

Question: What about the fold change [4, 17] of the same compound?
Answer: The fold change was 0.96.

Question: What about the cell count [4, 18] of the same compound?
Answer: The cell count was 1820.

Question: And the cell count [4, 19]?
Answer: Its cell count is 1580.

Question: What about the remaining NAD [5] of the same compound?
Answer: The remaining NAD was 10 nM (inactive).

Question: And the luciferase signal [6]?
Answer: The luciferase signal was 52 AU (inactive).

Question: And the inhibition [7, 20]?
Answer: The inhibition was -26.3% (inactive).

Question: What about the inhibition [7, 21] of the same compound?
Answer: Its inhibition is -7.21%.

Question: What about the inhibition [7, 22] of the same compound?
Answer: The inhibition was -35.9%.

Question: And the inhibition [7, 23]?
Answer: The inhibition was -9.84%.

Question: What about the inhibition [7, 24] of the same compound?
Answer: Its inhibition is -38.8%.

Question: What about the inhibition [7, 25] of the same compound?
Answer: Its inhibition is -43.8%.

Question: And the inhibition ([8]; BGB combo, at 5 µM)?
Answer: Its inhibition is 73.6%.

Question: What about the inhibition ([8]; at 0.5 µM) of the same compound?
Answer: The inhibition was 33.6% (inactive).

Question: What about the inhibition ([8]; cisplatin combo, at 5 µM) of the same compound?
Answer: Its inhibition is 70.5%.

Question: What about the inhibition [8, 26] of the same compound?
Answer: Its inhibition is 23.3%.

Question: What about the inhibition [8, 27] of the same compound?
Answer: The inhibition was 18.7%.

Question: And the inhibition ([8]; single agent, at 5 µM)?
Answer: The inhibition was 80.7%.

Question: And the inhibition ([9]; BGB IC20 combo, at 0.005 µM)?
Answer: Its inhibition is -12.4%.

Question: And the inhibition ([9]; BGB IC40 combo, at 0.005 µM)?
Answer: The inhibition was -52.4%.

Question: What about the inhibition ([9]; BGB IC40 combo, at 0.05 µM) of the same compound?
Answer: The inhibition was -32.5%.

Question: What about the inhibition ([9]; at 0.5 µM) of the same compound?
Answer: The inhibition was -36% (inactive).

Question: And the inhibition ([9]; cisplatin combo, at 0.05 µM)?
Answer: The inhibition was -37.7%.

Question: And the inhibition ([9]; cisplatin combo, at 0.5 µM)?
Answer: The inhibition was -55.5%.

Question: What about the inhibition ([9]; cisplatin combo, at 5 µM) of the same compound?
Answer: Its inhibition is -19.8%.

Question: What about the inhibition [9, 28] of the same compound?
Answer: The inhibition was -9.37%.

Question: What about the inhibition ([10]; at 0.5 µM) of the same compound?
Answer: The inhibition was -22.2% (inactive).

Question: What about the inhibition [10, 23] of the same compound?
Answer: The inhibition was 5.91%.

Question: And the inhibition [10, 29]?
Answer: Its inhibition is -61.3%.

Question: What about the inhibition [10, 30] of the same compound?
Answer: The inhibition was -34.3%.

Question: And the inhibition ([11]; at 0.5 µM)?
Answer: Its inhibition is 1.06% (inactive).

Question: And the inhibition [11, 31]?
Answer: Its inhibition is 3.8%.

Question: And the inhibition [11, 32]?
Answer: The inhibition was 46%.

Question: And the inhibition [11, 33]?
Answer: Its inhibition is -7.75%.

Question: What about the inhibition [11, 34] of the same compound?
Answer: Its inhibition is 16.3%.

Question: What about the inhibition ([11]; single agent, at 5 µM) of the same compound?
Answer: The inhibition was 52.5%.

Question: And the inhibition ([12]; at 0.5 µM)?
Answer: The inhibition was -31.6% (inactive).

Question: And the inhibition [12, 35]?
Answer: Its inhibition is -18.7%.

Question: What about the inhibition [12, 36] of the same compound?
Answer: Its inhibition is -26.5%.

Question: And the inhibition ([13]; at 0.5 µM)?
Answer: Its inhibition is -3.75% (inactive).

Question: And the inhibition [13, 37]?
Answer: The inhibition was -3.35%.

Question: And the inhibition [13, 38]?
Answer: Its inhibition is -7.29%.

Question: What does the source list for Oc1ccc(OCc2ccccc2)cc1?
Answer: outcome [1]: inactive; outcome [14]: inactive; outcome [2]: inactive; fold change [4, 16]: 0.78 (inactive) and 0.903 (inactive); fold change [4, 17]: 1.95 and 0.958; cell count [4, 18]: 2470 and 5720; cell count [4, 19]: 3170 and 6340; z-score ([15]; MELAS cybrid survival, CellTiter-Glo 48 h, stronger effect = higher value): -0.263 (inactive) and 1.74 (inactive); z-score ([15]; Rieske KO mouse fibroblast survival, CellTiter-Glo 72 h): 0.599 and -0.357; remaining NAD [5]: 10 nM (inactive); luciferase signal [6]: 64 AU (inactive)

Question: With O=c1oc2c(O)c(O)cc3c(=O)oc4c(O)c(O)cc1c4c23 as the compound, how does the outcome [1] read?
Answer: The outcome was “inactive”.

Question: And the outcome [14]?
Answer: Its outcome is “inactive”.

Question: What about the outcome [2] of the same compound?
Answer: Its outcome is “inactive”.

Question: And the outcome [3]?
Answer: Its outcome is “inactive”.

Question: What about the remaining NAD [5] of the same compound?
Answer: Its remaining NAD is 10 nM (inactive).

Question: What about the luciferase signal [6] of the same compound?
Answer: The luciferase signal was 60 AU (inactive).

Question: What about the inhibition [7, 20] of the same compound?
Answer: Its inhibition is -26.4% (inactive).

Question: And the inhibition [7, 21]?
Answer: The inhibition was 13.8%.

Question: And the inhibition [7, 22]?
Answer: Its inhibition is -25.9%.

Question: What about the inhibition [7, 23] of the same compound?
Answer: The inhibition was -14%.

Question: What about the inhibition [7, 24] of the same compound?
Answer: The inhibition was -13.4%.

Question: What about the inhibition [7, 25] of the same compound?
Answer: The inhibition was -36.9%.

Question: What about the inhibition ([8]; BGB combo, at 5 µM) of the same compound?
Answer: The inhibition was -24.4%.

Question: And the inhibition ([8]; at 0.5 µM)?
Answer: Its inhibition is -5.05% (inactive).

Question: What about the inhibition ([8]; cisplatin combo, at 5 µM) of the same compound?
Answer: The inhibition was 3.04%.

Question: And the inhibition [8, 26]?
Answer: The inhibition was -1.3%.

Question: What about the inhibition [8, 27] of the same compound?
Answer: Its inhibition is -3.36%.

Question: And the inhibition ([8]; single agent, at 5 µM)?
Answer: The inhibition was -3.55%.

Question: What about the inhibition ([9]; BGB IC20 combo, at 0.005 µM) of the same compound?
Answer: Its inhibition is 10.1%.

Question: And the inhibition ([9]; BGB IC40 combo, at 0.005 µM)?
Answer: The inhibition was -45.8%.

Question: What about the inhibition ([9]; BGB IC40 combo, at 0.05 µM) of the same compound?
Answer: The inhibition was -40.1%.

Question: What about the inhibition ([9]; at 0.5 µM) of the same compound?
Answer: Its inhibition is -16.9% (inactive).

Question: What about the inhibition ([9]; cisplatin combo, at 0.05 µM) of the same compound?
Answer: The inhibition was -45.7%.

Question: And the inhibition ([9]; cisplatin combo, at 0.5 µM)?
Answer: Its inhibition is -24.8%.

Question: And the inhibition ([9]; cisplatin combo, at 5 µM)?
Answer: The inhibition was -34.2%.

Question: And the inhibition [9, 28]?
Answer: The inhibition was -15.6%.

Question: And the inhibition ([10]; at 0.5 µM)?
Answer: The inhibition was -12.6% (inactive).

Question: What about the inhibition [10, 23] of the same compound?
Answer: Its inhibition is -1.97%.

Question: And the inhibition [10, 29]?
Answer: Its inhibition is -11.4%.

Question: What about the inhibition [10, 30] of the same compound?
Answer: Its inhibition is -1.35%.

Question: And the inhibition ([11]; at 0.5 µM)?
Answer: The inhibition was -9.37% (inactive).

Question: And the inhibition [11, 31]?
Answer: Its inhibition is -9.05%.

Question: And the inhibition [11, 32]?
Answer: The inhibition was -11.1%.

Question: And the inhibition [11, 33]?
Answer: Its inhibition is -24.3%.

Question: What about the inhibition [11, 34] of the same compound?
Answer: The inhibition was -7.84%.

Question: What about the inhibition ([11]; single agent, at 5 µM) of the same compound?
Answer: The inhibition was 28.9%.

Question: And the inhibition ([12]; at 0.5 µM)?
Answer: Its inhibition is -20.7% (inactive).

Question: What about the inhibition [12, 35] of the same compound?
Answer: Its inhibition is -5.49%.

Question: What about the inhibition [12, 36] of the same compound?
Answer: The inhibition was -39.6%.

Question: What about the inhibition ([13]; at 0.5 µM) of the same compound?
Answer: The inhibition was 11.2% (inactive).

Question: And the inhibition [13, 37]?
Answer: The inhibition was -0.451%.

Question: And the inhibition [13, 38]?
Answer: The inhibition was -7.75%.
